Source: PubChem (National Center for Advancing Translational Sciences (NCATS))
Hits are enriched below; roughly 8% of the tested compounds scored in any of these assays.
Lassa entry inh = Lassa virus entry inhibition | Lassa virus pseudotype entry inhibition, cell reporter | Potency, µM (titrated, usually from 37.9 µM), actives largely listed as inhibitors | 300,000 compounds, 1.2% hits | AID 540256; calls by dose curve; tested in HEK293 cells; further: nearly all actives have a fitted effect of over 50% in size
HCMV inh = inhibitors of human cytomegalovirus; 410,000 compounds, 4.5% hits; HFF cells, HCMV-luciferase reporter, 72 h; hits give low values; activity change, negative = inhibition, % at 57.5 µM; in the data active means activity change below about -60%; inconclusive means no clear call, values can overlap the other calls; inactive means above about -39%
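Luciferase read-out from HCMV-luciferase-infected HFFs (MOI 1 PFU/cell) 72 h post infection at 37C; compounds added after 16 h cell attachment; activity normalized between buffer-only basal and Salinomycin (10uM) inhibitor controls.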
SARS PLP yeast = blocks SARS-CoV papain-like protease in a yeast assay | S. cerevisiae expressing SARS-CoV PLpro, growth rescue | Potency, µM (series often up to 32.9 µM), usual class: activators | 330,000 compounds, 0.19% hits; calls by dose curve; further: nearly all actives have a fitted effect of over 55% in size
Marburg entry inh = blocks Marburg virus binding to or entry into cells; Marburg virus pseudotyped entry inhibition, cell reporter; Potency, µM (doses to about 37.8 µM), usual class: inhibitors; 300,000 compounds, 1.8% hits; calls by dose curve; tested in HEK293 cells
FMDV antiviral = antivirals against foot and mouth disease virus | FMDV antiviral cell-based qHTS | Potency, µM (series often up to 57.9 µM), usual class: inhibitors | 410,000 compounds, 1.2% hits; calls by dose curve; tested in HEK293T cells; further: read-out not given here; nearly all actives have a fitted effect of over 45% in size
HCV inh = HCV inhibition; Potency, µM (top dose mostly 41.8 µM), most hits filed as inhibitors; Huh7.5.1 HCVcc-Cre infection, luciferase reporter, 44 h; 340,000 compounds, 3.4% hits; active means well fitted inhibition curve with a large enough effect; inconclusive means small, poorly fitted or top-dose-only effect, or another doubt; inactive means no such curve, though single readings can be large or run the other way
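1,000 cells/well; 4 h culture; + compound; + HCVcc-Cre (~0.5 moi); 44 h; luciferase substrate, RT 15 min; read 15 sec.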
Numbers stand for hits; n = inactive; u = inconclusive; x = no result shown; ! = not confirmed by another sample; [ ] = remark or other dose.

SMILES	Lassa entry inh	HCMV inh	SARS PLP yeast	Marburg entry inh	FMDV antiviral	HCV inh
CCOC(=O)c1c(C)[nH]c(C)c1C(=O)COC(=O)[C@@H](NC(=O)c1ccco1)C(C)C	n	n	n	n	n	n
CN(C)c1cc[n+](CC(=O)N2c3ccccc3Sc3ccccc32)cc1	n	-84	n	n	n	n
Cc1ccsc1C1Cc2c(C(=O)NCc3cccnc3)c(=O)cc(C)n2-c2ccccc2S1 (stereo unspecified)	x	x	x	x	n	x
COc1ccc(C(CCNC(C)c2ccccc2)c2ccc(F)cc2)cc1 (stereo unspecified)	u	u	n	u	n	u
C=CCN(c1ccccc1OC)S(=O)(=O)c1cccc(C(=O)OCC(=O)c2c(N)n(C)c(=O)n(C)c2=O)c1	u	-70	x	u	40µM	u
COc1cc2c(cc1OC)CN(C(=O)[C@@H]1C[C@H](NCc3cn(C)c4ccccc34)CN1C1Cc3ccccc3C1)CC2	x	x	x	x	n	x
CCCN1CCC(=O)N([C@H](CO)CC(C)C)CC1	x	-61	n	x	n	n
Cc1c(C(=O)NCc2ccc3c(c2)OCCO3)sc(=O)n1Cc1ccc(S(=O)(=O)N(C)C)cc1	x	n	x	x	14µM	x
CCOC(=O)c1cccc(NC(=O)c2ccc(NC(=O)c3ccco3)cc2)c1	x	-64	n	x	u	u
CCOC(=O)C1C(=O)C=C(c2ccc(C)cc2)CC1c1ccccc1 (stereo unspecified)	15.8µM	n	n	n	n	n
CC(CCc1ccccc1)NCCC#N (stereo unspecified)	n	n	n	u	n	n
CC(C)(C)c1ccc(NC(=O)Nc2ccc(F)cc2)cc1	u	n	n	u	n	10µM
O=C(CCC(=O)OCCOc1ccccc1)OCCOc1ccccc1	x	-97.9	x	x	n	x
O=C1c2ccccc2NC(c2ccco2)N1/N=C/c1ccco1 (stereo unspecified)	n	n	n	n	n	n
CC(CCc1ccccc1)NCC#N (stereo unspecified)	x	-61.1	n	x	n	n
COc1cc(C(=O)NC2CCCc3c2cnn3-c2ccccc2F)cc(OC)c1OC (stereo unspecified)	n	-62	n	u	u	8.9µM
COc1ccc(Cn2c(-c3ccc(OC)cc3)n[nH]c2=S)cc1	u	n	n	n	n	n
C=CCOc1ccc(/C=C2\SC(=Nc3cccnc3)NC2=O)cc1	3.5µM	n	n	u	n	n
O=C(CSc1nc2nc3c(cc2c(=O)n1-c1ccccc1)CCCC3)Nc1cccc2ccccc12	n	n	n	u	n	u
Cn1c(N2CCOCC2)c(/C=N/O)c2ccccc21	n	n	n	n	n	n
Cc1cc(C(=O)OCC(=O)N2CC(=O)Nc3ccccc32)c(C)n1-c1ccccc1	u	u	n	u	n	u
COCC(C)N=C1NN=C(c2cc(C)n(Cc3ccccc3Cl)c2C)CS1 (stereo unspecified)	x	-79	n	x	n	u
O=C(OCC(=O)N1CCN(c2ccccc2)CC1)c1cnc(Cl)c(Cl)c1	x	n	n	x	x	x
COC1=C(Nc2ccc(O)cc2)C(=O)c2ccccc2C1=O	u	n	n	u	n	u
CN1C(=O)/C(=C/c2ccccc2F)Sc2ccc(C(=O)NCC3CCCO3)cc21 (stereo unspecified)	x	n	n	x	n	n
SMILES	Lassa entry inh	HCMV inh	SARS PLP yeast	Marburg entry inh	FMDV antiviral	HCV inh
N=C1C(c2nc(-c3ccc(Br)cc3)cs2)=C(O)CN1NC(=O)c1ccc([N+](=O)[O-])cc1	n	-101.8	n	n	n	n
COC(=O)C1=C(C)NC(=S)NC1c1ccc(OCC(=O)N2CCCCC2)c(OC)c1 (stereo unspecified)	n	-63	n	u	n	n
CCN1C(=O)[C@H]2[C@@H](c3ccc(-c4cccc(Cl)c4)c(OC)c3)N3CCC[C@@]3(C(=O)OC)[C@H]2C1=O	x	n	n	x	u	u
Cc1ccc(Cc2c(-c3ccco3)nc3c(C)cc(Br)cn23)cc1	x	-101.7	x	x	n	x
CCCCNC(=O)CSc1nc2ccccc2c(=O)n1Cc1ccc2c(c1)OCO2	u	n	n	n	n	u
CC1CN(Cc2cccn2-c2ncccn2)Cc2cc(Cl)ccc2O1 (stereo unspecified)	x	x	x	x	n	x
COc1ccc(OC)c(NC(=O)c2cc3cc4ccc(C)cc4nc3s2)c1	n	n	x	n	n	x
CCOc1ccc(CCNC(=O)c2cc3ccccn3n2)cc1OCC	x	n	n	x	u	12.6µM
CC(CN1CCN(C)CC1)OC(=O)c1ccccc1 (stereo unspecified)	n	n	n	n	n	n
Cc1ccc(Cn2ncc3c(N4CCN(CC#N)CC4)ncnc32)cc1	n	n	n	u	31.6µM	u
COCCNC(=S)NNc1cccc(C(=O)O)c1	u	n	n	n	n	n
O=C(C(c1ccccc1)c1ccccc1)N1CCCc2ccccc21	n	n	n	14.1µM	n	n
COc1ccc(OC)c(S(=O)(=O)N2CCN(Cc3nc4ccc(C)cc4o3)CC2)c1	n	n	x	x	n	x
O=C(OCc1nnc(-c2ccccc2)o1)c1ccc(-n2cnnn2)cc1	u	n	n	n	n	n
COC(=O)c1c(C)nc2c(c(SC)nn2-c2ccccc2)c1N	n	n	n	u	n	11.2µM
Cc1cnc(SCc2ccccn2)nc1C1CCCN(C(=O)c2coc3c2C(=O)CCC3)C1 (stereo unspecified)	x	x	x	x	n	x
CN(Cc1ccccc1)Cc1cc(=O)oc2ccccc12	u	n	x	x	n	x
CCOc1ccc(CNC(=O)Nc2ccc3c(c2)N(C)C(=O)c2ccccc2S3)cc1	n	-62.2	x	n	u	x
CC(=O)OC(C)(C)/C=C/C(=O)[C@](C)(O)C1[C@H](O)C[C@@]2(C)C3CC=C4C(C=C(O[C@@H]5O[C@H](CO)[C@@H](O)[C@H](O)[C@H]5O)C(=O)C4(C)C)[C@]3(C)C(=O)C[C@]12C (stereo partly specified)	x	-86	n	x	n	n[8.37 µM]
COC(=O)c1scc(C#N)c1N/N=C(\C#N)S(=O)(=O)c1ccc(Cl)cc1	u	-97	n	u	14µM	u
CCN(CC)CCCNC(=O)c1ccc(OCC(=O)Nc2ccccc2C(F)(F)F)c(OC)c1	u	n	n	11.2µM	n	u
CCc1sc(C(=O)NCCc2ccc(S(N)(=O)=O)cc2)cc1Br	u	-68	n	n	n	n
Cc1nn(-c2ccccc2)c(C)c1NC(=O)COc1ccc(F)cc1Cl	n	u	n	u	20µM	u
CCOC(=O)c1cnc2ccc(C)cc2c1N(C)Cc1ccccc1	u	-60	n	u	n	n
C=CCNc1oc(-c2cccc3ccccc23)nc1C#N	n	n	n	n	x	6.31µM
